Source: PubChem BioAssay (Tox21)
Inconclusive results are not listed. Activity calls are given as the source filed them. Unless noted, calls follow the shape of the dose curve; as a rule, active = well fitted curve in the direction sought with a large enough effect in the repeat runs; inconclusive = weak or mixed curves; inactive = no such curve, though single readings can be large; an effect the other way counts as inactive or inconclusive.

What was measured:
[1] = qHTS assay to test for compound auto fluorescence at 535 nm (green) in HEK293 cells (AID 720680)
[2] = qHTS assay to test for compound auto fluorescence at 460 nm (blue) in HEK293 cell free culture (AID 720681)
Procedure, shortened: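 Compounds were added to cell-free DMEM with 10% FBS and fluorescence read directly. The blue channel used 405 nm excitation and 460 nm emission, with triamterene as the reference fluorophore.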

[3] = qHTS assay to test for compound auto fluorescence at 535 nm (green) in HEK293 cell free culture (AID 720682)
Procedure, shortened: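 Steps: dispense DMEM/10% FBS into empty wells; pin in compound or DMSO; measure fluorescence at 485/535 nm. Values are fluorescein equivalents.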

[4] = qHTS assay to test for compound auto fluorescence at 590 nm (red) in HepG2 cell free culture (AID 720684)
Procedure, shortened: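 Compounds are added to culture medium (MEM, 10% FBS) lacking cells, then fluorescence is read at excitation 540 nm, emission 590 nm, with Rose Bengal sodium as the equivalency standard.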

[5] = qHTS assay to test for compound auto fluorescence at 535 nm (green) in HepG2 cell free culture (AID 720686)
[6] = qHTS assay to test for compound auto fluorescence at 460 nm (blue) in HepG2 cells (AID 720687)
Procedure, shortened: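 HepG2 cells in MEM with 10% FBS, attached overnight at 37 C, were exposed to compound or DMSO for 1 hr at 37 C, 5% CO2. Blue fluorescence was read at 405/460 nm, with triamterene as reference fluorophore.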

[7] = biological target: Glucocorticoid receptor (Homo sapiens) (UniProt P04150); experiment: qHTS assay to identify small molecule agonists of the glucocorticoid receptor (GR) signaling pathway (AID 720691; active = well fitted activation curve with a large enough effect in the signal ratio in the repeat runs, not every such curve was filed as active; the % refers to the signal ratio)
Procedure, shortened: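 Agonist mode in a HeLa line carrying a GRE-controlled beta-lactamase reporter. Compounds act for 18 h at 37 C before a 2 h room-temperature FRET substrate step and fluorescence reading.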

[8] = biological target: Glucocorticoid receptor (Homo sapiens) (UniProt P04150); experiment: qHTS assay to identify small molecule antagonists of the glucocorticoid receptor (GR) signaling pathway (AID 720692; active = well fitted inhibition curve with a large enough effect in the signal ratio in the repeat runs, not every such curve was filed as active; the % refers to the signal ratio)
Procedure, shortened: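 Cells plated, rested 4 h at 37 C/5% CO2; compounds in DMSO pin-transferred; dexamethasone added to 5 nM final; 18 h at 37 C; B/G FRET substrate added, 2 h room temperature; fluorescence measured.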

[9] = qHTS assay to identify small molecule antagonists of the glucocorticoid receptor (GR) signaling pathway - cell viability counter screen (AID 720693); also: nearly all actives have a fitted effect of over 55% in size
[10] = qHTS assay for identifying genotoxic compounds that show differential cytotoxicity against isogenic chicken DT40 cell lines with known DNA damage response pathways - Rad54/Ku70 mutant cell line (AID 743015); also: nearly all actives have a fitted effect of over 60% in size; also: potency is read from the fitted curve at half-maximal effect
[11] = qHTS assay to identify small molecule antagonists of the androgen receptor (AR) signaling pathway - cell viability counter screen (AID 743033; also: nearly all actives have a fitted effect of over 45% in size; also: potency is read from the fitted curve at half-maximal effect)
[12] = qHTS assay to identify small molecule antagonists of the androgen receptor (AR) signaling pathway using the MDA cell line - cell viability counter screen (AID 743041; also: nearly all actives have a fitted effect of over 45% in size)
Procedure, shortened: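 Same-well cytotoxicity was assessed by CellTiter-Fluor in MDA-kb2 AR-luc cells after 16 h of compound treatment under R1881 agonism.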

[13] = qHTS assay to test for compound auto fluorescence at 460 nm (blue) in HepG2 cell free culture (AID 720685)
Procedure, shortened: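 Compound (23 nL) or DMSO pinned into cell-free MEM with 10% FBS; blue fluorescence read at 405/460 nm excitation/emission, expressed as auto-fluorescence equivalency to triamterene.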

[14] = qHTS assay for identifying genotoxic compounds that show differential cytotoxicity against isogenic chicken DT40 cell lines with known DNA damage response pathways - Rev3 mutant cell line (AID 743014); also: nearly all actives have a fitted effect of over 55% in size; also: potency is read from the fitted curve at half-maximal effect
[15] = qHTS assay to test for compound auto fluorescence at 590 nm (red) in HEK293 cell free culture (AID 720683)
Procedure, shortened: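 Cell-free wells of DMEM with 10% FBS received compound, and intrinsic fluorescence was read at excitation/emission 540/590 nm. Values expressed as equivalence to Rose Bengal sodium.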

[16] = qHTS assay for identifying genotoxic compounds that show differential cytotoxicity against isogenic chicken DT40 cell lines with known DNA damage response pathways - wild type cell line (AID 743012); also: nearly all actives have a fitted effect of over 60% in size; also: potency is read from the fitted curve at half-maximal effect
Procedure, shortened: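 Cells (DT40 wild type, 300/well) are treated with DMSO-dissolved compounds after a ~0.5 h pre-incubation and kept 40 h at 37 C/5% CO2. Viability is then measured by CellTiter-Glo luminescence following 30 min at room temperature.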

[17] = biological target: Androgen receptor (Homo sapiens) (UniProt P10275); experiment: qHTS assay to identify small molecule agonists of the androgen receptor (AR) signaling pathway (AID 743036; active = well fitted activation curve with a large enough effect in the signal ratio in the repeat runs, with a control signal flat, not every such curve was filed as active; the % refers to the signal ratio)
Procedure, shortened: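 Reporter line: GeneBLAzer AR-UAS-bla-GripTite (HEK293). Steps: plate cells, 4 h rest, add compounds, 16 h at 37C, add LiveBLAzer B/G substrate, 2 h at RT, read fluorescence.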

[18] = biological target: Androgen receptor (Homo sapiens) (UniProt P10275); experiment: qHTS assay to identify small molecule agonists of the androgen receptor (AR) signaling pathway using the MDA cell line (AID 743040; also: nearly all actives have a fitted effect of over 20% in size)
Procedure, shortened: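 Human breast carcinoma MDA-kb2 reporter cells (MMTV-luc, AR/GR elements) were treated for 16 h at 37C in 0% CO2 following a 5 h settling period. Signal was quantified by ONE-Glo luminescence.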

[19] = biological target: Androgen receptor (Homo sapiens) (UniProt P10275); experiment: qHTS assay to identify small molecule antagonists of the androgen receptor (AR) signaling pathway using the MDA cell line (AID 743042; also: nearly all actives have a fitted effect of over 55% in size)
Procedure, shortened: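 MDA-kb2 breast carcinoma cells carrying MMTV-luciferase (AR/GR responsive) were co-treated with compounds and the agonist R1881 for 16 h at 37C. Inhibition read as ONE-Glo luminescence; CellTiter-Fluor fluorescence measured in parallel for cytotoxicity.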

[20] = biological target: Androgen receptor (Homo sapiens) (UniProt P10275); experiment: qHTS assay to identify small molecule antagonists of the androgen receptor (AR) signaling pathway (AID 743035; active = well fitted inhibition curve with a large enough effect in the signal ratio in the repeat runs, not every such curve was filed as active; the % refers to the signal ratio)
Procedure, shortened: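 Antagonism is scored as loss of R1881-driven beta-lactamase reporter expression in HEK293 cells carrying the reporter under a UAS element, after 16 h co-treatment at 37C and a 2 h room-temperature FRET substrate read.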
% is scaled to controls: 0 for no effect and ±100 for the full control effect.

Chain of Glucocorticoid receptor (Homo sapiens) (P04150 whole entry, looked up): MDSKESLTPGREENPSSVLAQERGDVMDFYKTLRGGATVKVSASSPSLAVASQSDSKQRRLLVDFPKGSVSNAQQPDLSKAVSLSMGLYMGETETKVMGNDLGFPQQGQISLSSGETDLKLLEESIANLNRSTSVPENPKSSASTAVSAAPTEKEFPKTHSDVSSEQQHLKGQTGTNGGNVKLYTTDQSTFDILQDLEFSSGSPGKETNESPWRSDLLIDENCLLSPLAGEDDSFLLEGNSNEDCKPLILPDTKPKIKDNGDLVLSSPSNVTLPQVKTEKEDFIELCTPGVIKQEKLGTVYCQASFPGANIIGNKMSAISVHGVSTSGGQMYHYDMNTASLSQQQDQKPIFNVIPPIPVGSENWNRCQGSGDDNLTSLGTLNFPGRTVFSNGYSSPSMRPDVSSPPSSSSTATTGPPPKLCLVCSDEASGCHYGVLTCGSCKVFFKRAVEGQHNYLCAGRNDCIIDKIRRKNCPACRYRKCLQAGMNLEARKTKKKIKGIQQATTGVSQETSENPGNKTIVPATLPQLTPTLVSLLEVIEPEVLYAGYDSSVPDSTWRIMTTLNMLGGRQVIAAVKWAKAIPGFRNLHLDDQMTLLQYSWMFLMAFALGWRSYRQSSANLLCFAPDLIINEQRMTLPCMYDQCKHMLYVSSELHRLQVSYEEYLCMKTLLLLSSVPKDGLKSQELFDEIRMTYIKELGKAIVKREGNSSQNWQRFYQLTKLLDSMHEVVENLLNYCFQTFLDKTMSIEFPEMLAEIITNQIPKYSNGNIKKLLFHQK
Chain of Androgen receptor (Homo sapiens) (P10275 whole entry, looked up): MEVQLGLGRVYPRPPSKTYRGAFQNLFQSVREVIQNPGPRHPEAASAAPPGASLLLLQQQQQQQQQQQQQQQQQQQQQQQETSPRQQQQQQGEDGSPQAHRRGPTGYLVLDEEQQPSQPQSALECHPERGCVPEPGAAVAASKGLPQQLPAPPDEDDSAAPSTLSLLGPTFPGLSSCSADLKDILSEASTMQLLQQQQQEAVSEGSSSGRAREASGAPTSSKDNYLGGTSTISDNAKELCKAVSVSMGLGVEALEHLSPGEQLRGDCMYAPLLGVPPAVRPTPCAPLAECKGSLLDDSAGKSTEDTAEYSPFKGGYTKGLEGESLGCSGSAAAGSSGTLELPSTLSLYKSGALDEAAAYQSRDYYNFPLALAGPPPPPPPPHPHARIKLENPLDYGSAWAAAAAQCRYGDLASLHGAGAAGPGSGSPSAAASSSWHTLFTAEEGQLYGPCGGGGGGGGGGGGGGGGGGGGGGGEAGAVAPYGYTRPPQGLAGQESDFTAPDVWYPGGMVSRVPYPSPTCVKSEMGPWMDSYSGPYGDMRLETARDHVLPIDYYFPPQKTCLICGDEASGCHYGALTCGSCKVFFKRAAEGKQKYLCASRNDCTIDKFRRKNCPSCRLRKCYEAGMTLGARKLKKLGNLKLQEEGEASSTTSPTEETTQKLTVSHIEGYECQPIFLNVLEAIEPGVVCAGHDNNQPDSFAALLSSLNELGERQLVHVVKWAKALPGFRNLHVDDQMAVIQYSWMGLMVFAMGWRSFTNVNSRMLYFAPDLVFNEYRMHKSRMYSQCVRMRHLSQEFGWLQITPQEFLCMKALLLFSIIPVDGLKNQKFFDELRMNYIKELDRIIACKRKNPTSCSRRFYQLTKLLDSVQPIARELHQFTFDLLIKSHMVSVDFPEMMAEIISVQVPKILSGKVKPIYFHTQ

CCCC(=O)OCC
inactive: outcome [1] | Potency [2] | outcome [3] | outcome [4] | outcome [5] | Potency [6] | Potency [7] | Potency [8] | Potency [9] | Potency [11] | Potency [12]
active: Potency [10] 68.6 µM

CCN(CC)C(C)CN1c2ccccc2Sc2ccccc21 (stereo not drawn)
inactive: fluorescence, % of fluorescein [1] -0.0513% [at 18.6 µM] | fluorescence, % of fluorescent control [2] -0.0592% [at 18.6 µM] | activity change [3] -0.135% [at 18.6 µM] | fluorescence, % of Rose Bengal [4] -0.332% [at 18.6 µM] | fluorescence, % of fluorescent control [13] 0.0011% [at 18.6 µM] | fluorescence, % of fluorescein control [5] -0.0641% [at 18.6 µM] | fluorescence, % of fluorescent control [6] -0.0255% [at 18.6 µM] | Potency [7] | Potency [9] | Potency [14] | Potency [11] | Potency [12]

CCCCOc1ccc(CC(=O)NO)cc1
active: Potency [14] 12.7 µM
inactive: fluorescence, % of fluorescein [1] 0.0125% [at 18.6 µM] | fluorescence, % of fluorescent control [2] -0.0158% [at 18.6 µM] | fluorescence, % of fluorescent control [15] -0.0389% [at 18.6 µM] | fluorescence, % of Rose Bengal [4] -0.259% [at 18.6 µM] | fluorescence, % of fluorescent control [13] 0.0098% [at 18.6 µM] | fluorescence, % of fluorescein control [5] -0.0407% [at 18.6 µM] | fluorescence, % of fluorescent control [6] -0.124% [at 18.6 µM] | Potency [7] | Potency [8] | Potency [9] | Potency [11] | Potency [12]

CCCCCOC(=O)c1ccc(O)cc1
active: Potency [10] 61.9 µM
inactive: outcome [1] | Potency [2] | outcome [3] | outcome [4] | Potency [13] | outcome [5] | Potency [9] | Potency [11] | Potency [12]

C1=Cc2ccccc2C1
inactive: outcome [1] | Potency [2] | outcome [3] | outcome [4] | outcome [5] | Potency [6] | Potency [9] | Potency [16] | Potency [14] | Potency [10] | Potency [11] | Potency [12]

CCCCOC(O)CC (stereo not drawn)
inactive: outcome [1] | Potency [2] | outcome [3] | outcome [4] | outcome [5] | Potency [6] | Potency [7] | Potency [8] | Potency [16] | Potency [10] | Potency [11] | outcome [17] | Potency [18] | Potency [12] | Potency [19]

O=C(Cl)c1c(Cl)cccc1Cl
inactive: outcome [1] | Potency [2] | outcome [3] | outcome [4] | outcome [5] | Potency [6] | Potency [7] | Potency [9] | Potency [16] | Potency [14] | Potency [10] | Potency [11] | Potency [12]

CC(C)CC=O
inactive: outcome [1] | Potency [2] | outcome [3] | outcome [4] | Potency [13] | outcome [5] | Potency [6] | Potency [7] | Potency [9] | Potency [16] | Potency [14] | Potency [10] | Potency [11] | Potency [12]

COc1ccc(OC)c(OC)c1
inactive: outcome [1] | Potency [2] | outcome [3] | outcome [4] | Potency [13] | outcome [5] | Potency [6] | Potency [7] | Potency [16] | Potency [14] | Potency [10] | Potency [11] | Potency [12]

CCCCCCCCCCCCCCCBr
inactive: outcome [1] | Potency [2] | outcome [3] | outcome [15] | outcome [5] | Potency [6] | Potency [7] | Potency [9] | Potency [16] | Potency [10] | Potency [11] | Potency [12]

COCCOCCOCCOCCOC
inactive: outcome [1] | Potency [2] | outcome [15] | outcome [4] | Potency [13] | outcome [5] | Potency [6] | Potency [7] | Potency [8] | Potency [9] | Potency [16] | Potency [14] | Potency [10] | Potency [11] | Potency [20] | Potency [18] | Potency [12] | Potency [19]

C[C@@H](C1=C(CCN(C)C)Cc2ccccc21)c1ccccn1
inactive: outcome [1] | Potency [2] | outcome [3] | Potency [13] | Potency [6] | Potency [9] | Potency [11] | Potency [12]

C=CC(=O)OCC(C)OCC(C)OCC(C)OC(=O)C=C (stereo not drawn)
active: Potency [16] 15.4 µM | Potency [14] 19.3 µM | Potency [10] 17.2 µM | Potency [11] 54.9 µM
inactive: outcome [1] | Potency [2] | outcome [3] | outcome [4] | Potency [13] | outcome [5] | Potency [7] | Potency [12]

COC(Cc1ccccc1)OC
inactive: outcome [1] | Potency [2] | outcome [3] | Potency [13] | Potency [6] | Potency [14] | Potency [10] | Potency [11] | Potency [12]

O=c1c2ccccc2nnn1CCl
inactive: outcome [1] | Potency [2] | outcome [3] | Potency [13] | outcome [5] | Potency [6] | Potency [8] | Potency [9] | Potency [16] | Potency [14] | Potency [10] | Potency [11] | Potency [12]

CC(C)(C)c1ccc(OCC2CO2)cc1 (stereo not drawn)
inactive: outcome [1] | Potency [2] | outcome [3] | outcome [4] | Potency [13] | outcome [5] | Potency [6] | Potency [7] | Potency [9] | Potency [16] | Potency [10] | Potency [11] | Potency [12]

Cc1cc(O)ccc1N
active: Potency [16] 13.8 µM | Potency [14] 6.14 µM | Potency [10] 9.74 µM
inactive: outcome [1] | Potency [2] | outcome [3] | outcome [4] | Potency [13] | outcome [5] | Potency [6] | Potency [7] | Potency [9] | Potency [18]

CC(=O)NCCCS(=O)(=O)O
inactive: outcome [1] | Potency [2] | outcome [3] | outcome [15] | Potency [7] | Potency [8] | Potency [16] | Potency [14] | Potency [10] | Potency [11] | Potency [12]
